According to ChEMBL document CHEMBL3988442, “University of Dundee, Small-Polar-MMV Screening Library” (2021):
Hit rate of the full screen: of about 48,000 compounds, about 13,000 (27%) showed an effect of 50% or more. This is one part of the list.

Tested on: Wolbachia pipientis
Experiment: Anti-Wolbachia Cell-Based Screen
Format: functional
Design: scale not given: in the data most compounds retested in dose-response had high values
Conditions: 5 µM

| Structure (SMILES) | Percent Effect [%] |
| --- | --- |
| CCn1cnc(NC(=O)N2CCCC(c3ccccc3)CC2)n1 (stereo not drawn) | 1.274 |
| COc1nccnc1-c1cc(NC2CCNCC2)nc2[nH]ccc12 | -9.475 |
| Cc1cnn(CC2CCCN2C(=O)c2cccc(S(C)(=O)=O)c2)c1 (stereo not drawn) | 115.2 |
| CSCCCNC(=O)c1coc(Cn2cnc3ccccc32)n1 | 7.588 |
| COc1ccc(NC(=O)c2ccc(-n3ncc(C#N)c3N)cc2)cn1 | -17.39 |
| O=C(c1cscn1)N1CC[C@H]2[C@@H]1CCC(=O)N2c1ccccc1 | 5.214 |
| O=C(NCc1ccco1)[C@@H]1C[C@H]2OCC[C@H]2N(c2ncc(F)cn2)C1 | 12.25 |
| CCS(=O)(=O)N1CCCn2c(nc(CN3CCCC3)cc2=O)C1 | 124.6 |
| CNC(=O)C1CN(C)CCN(C(=O)CCn2nnc3ccccc32)C1 (stereo not drawn) | 120.6 |
| CN1CCOC(C(=O)Nc2ccc3c(c2)nc(C2CC2)n3C)C1 (stereo not drawn) | -8.812 |
| CN1CC(=O)N(C2CCNCC2)Cc2c(NC3CCC3)ncnc21 | 106.1 |
| O=C(NC1CCOC1)c1cccc(S(=O)(=O)NCCCc2ncc[nH]2)c1 (stereo not drawn) | -8.272 |
| Cc1nnn2c1COCC(CNC(=O)c1ccc3[nH]ccc3c1)C2 (stereo not drawn) | 13.15 |
| Cc1ccsc1CNC(=O)CCc1c(C)nc2cc(O)nn2c1C | 106.8 |
| CC(C)CNC(=O)c1ccc2c(=O)n(-c3ccccc3)cnc2c1 | 11.47 |
| CC(C)Oc1ncccc1CNC(=O)N1CCC(C(N)=O)C1 (stereo not drawn) | -8.219 |
| c1coc(-c2nc(CN3CCn4c(nnc4C4CC4)C3)cs2)c1 | 21.52 |
| CC(C)Cc1noc(CN2CCCN(C(=O)c3cccc(Cl)c3)CC2)n1 | -52.16 |
| COC(=O)N1CCc2ccccc2C1C(=O)NCc1cccs1 (stereo not drawn) | 1.281 |
| NC(=O)CCOc1ccc(NC(=O)c2ccccc2OC(F)F)cc1 | 5.121 |
| Cn1cc(CNC(=O)C2COCC(=O)N2Cc2ccccc2)cn1 (stereo not drawn) | -3.917 |
| Cc1cccc(CN(C)Cc2nc3c(cnn3C)c(=O)[nH]2)c1 | -4.984 |

| Structure (SMILES) | Percent Effect [%] |
| --- | --- |
| O=C(CN1CCCCC1Cn1cccn1)NC1CCOCC1 (stereo not drawn) | -17.79 |
| CCN(Cc1ccoc1)C(=O)Nc1ccccc1CN1CCOCC1 | 2.801 |
| Cn1nc(COc2cccnc2)c2c1CCN(CC1CC1)C2.O=C(O)C(F)(F)F.O=C(O)C(F)(F)F | 110.2281 |
| Cc1ccc(CNC(=O)CCN2CCN(c3ccccn3)CC2)n1C | 5.614 |
| COC[C@H]1CNC(=O)[C@@H]2CCN(Cc3cccc(C)n3)CC[C@H]12 | -1.462 |
| N#CC1(NC(=O)COc2cc(Cl)cc(Cl)c2)CCOCC1 | -7.839 |
| CC(NC(=O)CCCc1ccc(Cl)cc1)c1n[nH]c(=O)[nH]1 (stereo not drawn) | 26.11 |
| COc1ccc(C)cc1CSCCn1nc2ccccn2c1=O | 4.389 |
| Cc1ccnc(N2CCN(C[C@]3(O)CCCN4CCCC[C@@H]43)CC2)c1 | -8.166 |
| CC(C)NC(=O)c1cc2c(nc1N(C)C)CCN(S(=O)(=O)C1CC1)CC2 | -5.433 |
| COc1cccc(CN(C(=O)NC2CC2)C2CCC(O)CC2)c1 (stereo not drawn) | 4.411 |
| CCn1cc(-c2cc(C(F)(F)F)n(CCCN)n2)cn1 | 69.39 |
| COc1cc(-c2cc(=O)[nH]cn2)cc(OC)c1OC | 108.3 |
| Cn1ncnc1NCc1ccccc1Cl | 98 |
| O=c1ccc(-n2ccnc2)nn1CCNS(=O)(=O)c1ccc(F)c(Cl)c1 | 15.65 |
| CC(C)c1cc(C(=O)N2CCN(CC3CC3)[C@@H]3CS(=O)(=O)C[C@@H]32)no1 | 5.38 |
| Nc1nc(CCCNC(=O)C2CCCN(Cc3ccco3)C2)cs1 (stereo not drawn) | 11.5 |
| Cn1c2c(c(=O)n1C)CN(C(=O)c1ccsc1)CCC2 | -11.42 |
| CCNc1cc2c(nn1)CCN(C(=O)c1ccoc1)C2 | 77.15 |
| COc1cccc2c1N(Cc1noc(C3CC3)n1)CCC2 | -4.254 |
| COc1ccnc(N2CCN(C(=O)Cc3ccn(C(C)C)n3)CC2)n1 | 115.4 |
| Cc1cc(C(C)(O)CNC(=O)CCOCC(C)C)c(C)o1 (stereo not drawn) | 51.29 |

| Structure (SMILES) | Percent Effect [%] |
| --- | --- |
| Cc1noc(C)c1CN(C)C(C)c1cccs1 (stereo not drawn) | -4.592 |
| CCCc1nnc2sc(C3CCN(CCOC)CC3)nn12 | 91.66 |
| Cc1cc(=O)c(C(=O)N(C)Cc2ccc(Cl)c(F)c2)c[nH]1 | 0.1621 |
| Cc1noc(C)c1CN(C)C(=O)NC1CCN(c2ncccn2)CC1 | -8.201 |
| COCCOc1ncccc1-c1noc([C@@H]2CCCN2C2CCC2)n1 | -10.03 |
| CN(CCc1ccccn1)C(=O)C(c1cccnc1)N1CCOCC1 (stereo not drawn) | 2.073 |
| NCc1cccc(-c2cccnc2C(=O)NCCN2CCOCC2)c1 | 178.8 |
| CCn1nc(C)c2ccn(CC(=O)NC3CCCC3)c(=O)c21 | -1.508 |
| Cc1cc(N2CCCN(C(C(=O)O)c3cccc(C)c3F)CC2)ccn1 (stereo not drawn) | 1.101 |
| CNC(=O)[C@@H](c1ccccc1F)N1CCC[C@H]1C(=O)NC1CCOCC1.Cl | 3.155 |
| OCC(CO)Nc1cccc(C(F)(F)F)n1 | -11.08 |
| CN1CCC/C1=N\S(=O)(=O)c1ccc(NC(=O)c2ccsc2)cc1 | 106.5 |
| CN1CCN(C(=O)Cn2nc(C(F)(F)F)c(Br)c2C2CC2)CC1 | 120.3 |
| CN(Cc1ccc2c(c1)OCO2)C(=O)c1ccc(C2CCCO2)s1 (stereo not drawn) | -6.874 |
| CN1CC2(CCN(C(=O)Cc3ccccn3)CC2)OCC1=O.O=C(O)C(F)(F)F | 23.75 |
| O=C(O)C(=O)O.c1csc(-c2noc(C3CN(Cc4ccc5c(c4)CCO5)C3)n2)c1 | 26.44 |
| Cc1sc2nc(CCN)nc(N3CCS(=O)(=O)CC3)c2c1C | 5.115 |
| CN(Cc1cc(-c2cccnc2)no1)C(=O)C1CCCN1S(C)(=O)=O (stereo not drawn) | -3.149 |
| O=C1O[C@@H]2CN(c3ccncc3)C[C@@H]2N1CCCc1ccc(F)cc1 | -4.206 |
| CN1CC(c2ccccc2)CC12CCN(C(=O)c1cccnc1)CC2 (stereo not drawn) | -3.135 |
| COc1cc(CNc2nncs2)cc(OC)c1OC | -2.056 |
| Cc1cc(Cl)ccc1NCC(=O)Nc1cc(C(C)(C)C)no1 | -19.79 |

| Structure (SMILES) | Percent Effect [%] |
| --- | --- |
| CC[C@@H](CO)Nc1nccc(-c2cnc3sc(C)cn3c2=O)n1 | 82.9 |
| CS(=O)(=O)CCCNC(=O)NC1CC(c2cccc(Cl)c2)C1 (stereo not drawn) | -3.705 |
| Cc1csc(N2CCCN(C(=O)c3ccsc3)CC2)n1 | 30.07 |
| CN1C[C@@H](C(=O)NC(C)(C)C)[C@@]2(CCc3ccccc3C(=O)N2)C1 | 141.5 |
| COc1ccc(NC(=O)N2CCCC2c2ccncc2)cn1 (stereo not drawn) | -8.379 |
| COc1ccc2c(c1)OCC(Cc1cnc(N)c(C)c1)C2 (stereo not drawn) | 16.7 |
| CN(C)c1nc(N)nc(CN2CCCC(c3ccccc3)CC2)n1 (stereo not drawn) | -22.19 |
| CN(C)c1ncccc1CNC(=O)NCC(c1cccs1)N(C)C (stereo not drawn) | 101.5 |
| CC(C)n1cc(S(=O)(=O)N2CCCCC2)cn1 | 6.255 |
| CS(=O)(=O)N1CCC(c2nccn2Cc2ccccn2)CC1 | 3.46 |
| CCS(=O)(=O)c1ncc(CN(C)Cc2ccccn2)n1CCOC | -6.84 |
| Cc1nc(C2CCCN(C(=O)CCCn3cccn3)C2)sc1C (stereo not drawn) | 112.1 |
| CCOc1ccc(C#N)cc1NCC(=O)NC(=O)NC | 104.9 |
| CCOCCC(=O)N1CCCCC1CCn1cccn1 (stereo not drawn) | -10.55 |
| O=C(C1CC1)N1CCN(C(=O)CSc2ccccn2)[C@H]2CS(=O)(=O)C[C@H]21 | -23.43 |
| Cc1cc(C[C@@H]2COC[C@@H]2NC(=O)Cn2c(=O)oc3ccccc32)on1 | -2.365 |
| CN(C)c1nccc(N(C)C2CCCCC2)n1 | -7.043 |
| Cc1nnc(CN(Cc2ccccc2Cl)C2CCCC2)o1 | -12.06 |
| CC(=O)N1CCN(C(=O)C2SCCc3sccc32)CC1 (stereo not drawn) | -2.542 |
| c1cncc(N2CCCn3nnc(CN4CCOCC4)c3C2)c1 | 107.9 |
| Cc1nc(CCNC2CCN(Cc3ccccc3)C2)sc1C (stereo not drawn) | -12.11 |
| CC(=O)N1CCOC(c2cncc(CCC(=O)N(C)C)n2)C1 (stereo not drawn) | 131.5 |

| Structure (SMILES) | Percent Effect [%] |
| --- | --- |
| O=C(O)c1cccnc1CN1CCCCC1CCc1ccccn1 (stereo not drawn) | 108.5 |
| Cc1ncsc1CCN(C)C(=O)CN1CCOc2ccccc2C1 | 0.429 |
| CCN1Cc2ccccc2CC2(CCN(C)CC2)C1=O | 106.4 |
| c1ccc(-c2ncc(CNC3CCc4ncnn4C3)cn2)cc1 (stereo not drawn) | 5.444 |
| CCc1ccc(CN2CCC(CNS(=O)(=O)C3CC3)C2)nc1 (stereo not drawn) | -5.185 |
| O=C(Nc1ccc(N2CCCC2)nc1)N1CCc2sccc2C1 | 6.616 |
| Cn1ccnc1CCNS(=O)(=O)c1cccnc1 | 3.045 |
| NC(=O)c1cncc(Oc2cccc(CN3CCCC3)c2Cl)n1 | 9.192 |
| CCc1nn(C)c(Cl)c1CN1CCC(Cc2nncn2C)CC1 | 1.908 |
| CC(C)[C@H](Nc1cc(-c2ccncc2)nc2ccnn12)C(N)=O | -7.86 |
| CC(C)N(C)Cc1cncc2c1CCN(C(=O)c1ccc[nH]1)C2.Cl.Cl | -17.08 |
| Cc1cc(NCc2nnc3n2CCC3)n2nc(C)c(C)c2n1 | 8.542 |
| CC(=O)Nc1ccc(C(=O)Nc2cnc3n2CCCC3)cc1C | 7.352 |
| Cn1ccc(C(=O)NCc2ccc(Cn3ccnc3)cc2)cc1=O | -4.475 |
| O=C(NCc1ccc2c(c1)CCCO2)c1cn2c(n1)CNCC2 | -2.912 |
| COc1cc(CN2CC[C@H](NC(C)=O)[C@@H](O)CC2)ccc1F | 106.7 |
| COc1cccc(OC)c1CN1CC(=O)N(c2ccc(C)cc2)CC1C (stereo not drawn) | 7.242 |
| O=C(c1cnccn1)N1C[C@@H]2CC[C@H](C1)N(C(=O)Cc1ccsc1)C2 | 0.9084 |
| c1cncc(COCC2CN(Cc3ccco3)Cc3ccnn3C2)c1 (stereo not drawn) | -0.3306 |
| O=C1OCCN1CCN1CCCN(Cc2ccccc2F)CC1 | 0.37 |
